Measured values from article PMC4336329 (PLoS ONE, 2015).
The campaign covered roughly 310,000 compounds. About 14,000 (4.5%) showed an effect of 50% or more. Effects have a minus sign here. The sample as a whole holds a higher share of strong results than the screen did.

Biological target: human ether-à-go-go-related gene (hERG) potassium channel (human, UniProt Q12809)
Experiment: primary screen, population patch clamp on CHO cells stably expressing hERG; higher = less effect of the substance
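Note: peak tail current of the secondary pulse compared with the same well before compound.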

Chain of human ether-à-go-go-related gene (hERG) potassium channel (Q12809 whole entry, looked up): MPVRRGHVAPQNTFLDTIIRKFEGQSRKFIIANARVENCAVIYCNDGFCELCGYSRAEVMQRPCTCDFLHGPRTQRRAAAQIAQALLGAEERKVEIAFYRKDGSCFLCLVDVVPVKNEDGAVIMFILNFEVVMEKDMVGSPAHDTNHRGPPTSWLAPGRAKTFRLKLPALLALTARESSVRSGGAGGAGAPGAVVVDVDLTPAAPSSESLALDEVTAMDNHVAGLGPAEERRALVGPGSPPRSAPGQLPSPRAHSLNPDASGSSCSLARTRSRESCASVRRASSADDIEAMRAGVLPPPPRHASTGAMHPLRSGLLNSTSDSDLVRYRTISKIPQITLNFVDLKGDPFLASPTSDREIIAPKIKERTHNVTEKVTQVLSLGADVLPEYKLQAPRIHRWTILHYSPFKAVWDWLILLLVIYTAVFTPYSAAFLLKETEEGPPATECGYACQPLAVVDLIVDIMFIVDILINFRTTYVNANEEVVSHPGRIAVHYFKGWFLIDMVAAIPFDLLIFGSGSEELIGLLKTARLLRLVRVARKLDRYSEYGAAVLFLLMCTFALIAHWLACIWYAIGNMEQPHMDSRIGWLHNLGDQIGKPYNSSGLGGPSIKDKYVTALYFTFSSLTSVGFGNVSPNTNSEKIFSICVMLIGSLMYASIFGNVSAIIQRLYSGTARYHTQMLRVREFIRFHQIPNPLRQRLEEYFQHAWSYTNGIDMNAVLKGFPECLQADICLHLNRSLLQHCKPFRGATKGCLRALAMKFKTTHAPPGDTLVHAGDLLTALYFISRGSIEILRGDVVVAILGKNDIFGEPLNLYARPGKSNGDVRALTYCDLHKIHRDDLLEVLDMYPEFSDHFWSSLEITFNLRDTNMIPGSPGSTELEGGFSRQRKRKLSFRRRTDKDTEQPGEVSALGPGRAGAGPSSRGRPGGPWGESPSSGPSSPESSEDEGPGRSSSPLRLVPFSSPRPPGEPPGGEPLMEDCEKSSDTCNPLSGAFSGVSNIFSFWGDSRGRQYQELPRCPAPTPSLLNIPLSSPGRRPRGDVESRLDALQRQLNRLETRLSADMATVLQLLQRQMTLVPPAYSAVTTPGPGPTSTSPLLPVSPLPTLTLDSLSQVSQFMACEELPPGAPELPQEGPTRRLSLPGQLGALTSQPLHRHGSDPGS

Row | SMILES | hERG current change (%, negative = inhibition) at 10uM
1 | N=c1oc2ccccc2cc1C(=O)Nc1ccc(F)cc1 | 16.5%
2 | COc1ccccc1N1CCN(C(=O)COc2ccc(S(=O)(=O)NC(C)C)cc2)CC1 | -4.64%
3 | NCCN=C1NS(=O)(=O)c2ccccc21 | 0.316%
4 | CCOc1ccccc1-c1nc(CN2CCC(C(=O)N3CCOCC3)CC2)c(C)o1 | -5.13%
5 | Cc1ccccc1-c1nc(CN2CCC(C(=O)N3CCN(c4ccccn4)CC3)CC2)c(C)o1 | -62%
6 | O=C(Nc1ccccc1C(=O)N1CCN(CCO)CC1)c1cccc([N+](=O)[O-])c1 | 7%
7 | CCc1nnc(NC(=O)c2sc3nc4c(cc3c2N)CCCCCC4)s1 | 4.75%
8 | CC1CC(C)CN(CCCNC(=O)Cn2ncn3cccc3c2=O)C1 (stereo not shown) | -3.29%
9 | Cn1c(=O)n(CCCOc2ccc(Br)cc2)c2ccccc21 | -3.96%
10 | O=[N+]([O-])c1ccc(OC/C=C2\Oc3ccc([N+](=O)[O-])cc3C2N2CCOCC2)cc1 (stereo not shown) | -71.7%
11 | Cc1cccc(NC(=O)c2nc[nH]c2C(=O)N2CCC(C)CC2)c1 | 1.29%
12 | CCc1ccc(OCC(O)CN2CCN(CCO)CC2)cc1.Cl (stereo not shown) | -15.3%
13 | COc1cc(CN(C)Cc2cccc3ccccc23)cc([N+](=O)[O-])c1O | 11.9%
14 | COc1ccc(C2c3c(ncn(CCN4CCOCC4)c3=N)Oc3ccc4ccccc4c32)cc1 (stereo not shown) | -47.2%
15 | O=C(CCCCn1c(=O)c2ccccc2n(Cc2ccccc2)c1=O)NC1CCN(Cc2ccccc2)CC1 | -67.9%
16 | Cn1cc(CN2CCN(CCc3ccccc3)C(CCO)C2)cn1 (stereo not shown) | 4.52%
17 | O=C(C1CC1)N1CCN(C(c2ccccc2)c2ccccc2)CC1 | 6.33%
18 | COCCNC(C(=O)Nc1ccc([N+](=O)[O-])cc1Br)c1ccccc1 (stereo not shown) | -74%
19 | O=C1COc2ccc(S(=O)(=O)CCC(=O)N3CCN(c4cccc(Cl)c4)CC3)cc2N1 | -58.4%
20 | O=S(=O)(c1ccc(NC(=S)N/N=C/c2c3ccccc3cc3ccccc23)cc1)N1CCOCC1 | 8.09%
21 | Cc1ccsc1C(=O)NCC(C)(C)N1CCOCC1 | -9.41%

Row | SMILES | hERG current change (%, negative = inhibition) at 10uM
22 | CCN1C(=NCCCCO)N[C@@H](c2cccc(F)c2)C(C(=O)OC)=C1C | 6.82%
23 | COc1ccc(NC(=S)N(CCCN2CCCC2)Cc2cccn2Cc2ccc(Cl)cc2)cc1Cl | -6.98%
24 | COc1ccc(CN2C(=O)NC3(CCOc4ccccc43)C2=O)cc1F (stereo not shown) | -13.4%
25 | CCN(CC)CCNC(=O)c1[nH]c2ccc(OCc3ccccc3)cc2c1C | -74.6%
26 | Cc1ccc(N(C(=O)CNC(=O)c2ccco2)C(C(=O)NC2CCCC2)c2cccnc2)c(C)c1 (stereo not shown) | 10.1%
27 | Cc1ccc(OCC(O)CN2CCc3ccccc3C2)c(C)c1.Cl (stereo not shown) | -72.3%
28 | COc1ccc(Nc2nc(NC(C)(C)C)nc(N3CCOCC3)n2)c(OC)c1 | -25.3%
29 | Cn1c(=O)c2c(nc(OCc3cccnc3)n2Cc2ccccc2)n(C)c1=O | -32.8%
30 | COc1ccc(/C=N\NC(=O)c2nn(C)cc2Cl)cc1CN1CCOCC1 | -10.6%
31 | Cc1cccc(N2CCN(C(=O)c3ccc4nc(-c5ccco5)c(-c5ccco5)nc4c3)CC2C)c1 (stereo not shown) | 2.44%
32 | O=C(NC(c1ccccc1)C(Cl)(Cl)Cl)c1ccccc1 (stereo not shown) | -11.3%
33 | Cc1cc(C(=O)N/N=C/c2cccc([N+](=O)[O-])c2)c(C)n1-c1ccccc1 | 8.8%
34 | O=C(CN1CCN(Cc2ccccc2)CC1)NCc1ccc(Cl)cc1 | -61.1%
35 | Cc1cc(OCCSc2nnc(-c3cccs3)n2C)ccc1Cl | -22.5%
36 | O=C(Nc1ccccc1)c1cc([N+](=O)[O-])ccc1N1CCNCC1 | -37.8%
37 | COc1ccc(NC(=S)N(CCN(C)C)Cc2cccs2)cc1 | -33.9%
38 | CCOC(=O)c1cc(-c2ccccc2)sc1NC(=O)COC(=O)c1cccc(S(N)(=O)=O)c1 | 10.2%
39 | Cc1cc(C)cc(N(C(=O)C(F)(F)F)C(C(=O)NC2CCCCC2)c2cccs2)c1 (stereo not shown) | -7.03%
40 | CCc1ccc(CN(C)C(=O)C2CCC(=O)N(CCc3ccc(OC)cc3)C2)nc1 (stereo not shown) | -79.9%
41 | COc1ccc(-c2csc(NC(=O)c3ccc(OCC(=O)N4CCOCC4)c(OC)c3)n2)cc1OC | -27.6%
42 | CSc1nc(-c2ccccc2)nn1S(=O)(=O)c1ccccc1 | 7%

Row | SMILES | hERG current change (%, negative = inhibition) at 10uM
43 | COc1ccc(C=C(c2nc3ccccc3s2)c2nc3ccccc3s2)cc1O | 3.94%
44 | COc1ccc(Cn2c(=O)c3[nH]cnc3n(-c3ccccc3C)c2=O)cc1 | 7.7%
45 | Cc1cc(C)n(CC(O)COc2ccccc2C(=O)Nc2ccccc2)n1 (stereo not shown) | -26.1%
46 | COc1ccccc1N1CCN(c2ncc(C(=O)N3CCN(c4cccc(Cl)c4)CC3)c3ccccc23)CC1 | -10.7%
47 | CN1C(=O)c2cccc3c(Br)ccc(c23)C1=O | -16.2%
48 | CCOC(=O)C1CCN(C(=O)C(=O)Nc2ccc3nc4n(c(=O)c3c2)CCCCC4)CC1 | 1.99%
49 | Cc1cc(Cl)c(S(=O)(=O)NCc2ccncc2)cc1OCC(N)=O | 1.62%
50 | CC(=O)c1ccc(Sc2nnc(C)s2)c([N+](=O)[O-])c1 | 1.07%
51 | O=C(Nc1ccon1)C12CC3CC(C1)CC(n1cnc([N+](=O)[O-])n1)(C3)C2 | -50.5%
52 | Br.CCN(CC)CCn1c(=N)n(CCOc2ccccc2)c2ccccc21 | -53.6%
53 | CC(C)C[C@H](NC(=O)c1cc2cc(Cl)ccc2n1C)C(=O)N1CCC(C(=O)O)CC1 | 13.5%
54 | COC(=O)c1ccc(C2NC(=O)c3c(sc(C)c3C)N2)cc1 (stereo not shown) | 10.7%
55 | CC(C)NC(=O)CSc1nnc(COc2ccccc2Cl)o1 | 9.76%
56 | O=C(Nc1ccccc1)c1cccc(S(=O)(=O)Oc2ccc([N+](=O)[O-])cc2)c1 | -56.4%
57 | Cc1nnc2c(NC3CCCC3)nc3ccccc3n12 | -37.3%
58 | CCCCn1nc(C(=O)N(CCOC)c2c(N)n(CCCC)c(=O)[nH]c2=O)c2ccccc2c1=O | 6.16%
59 | CCN1/C(=C/C=C/c2sc3ccccc3[n+]2CC)Sc2ccccc21.[I-] | -73.8%
60 | CCOC(=O)C1CCN(Cc2ccc(-c3ccccc3)cc2)CC1 | -28.8%
61 | CN1C(=O)CC(c2ccccc2)C1=O (stereo not shown) | 3.18%
